PubChem BioAssay (NCI)
This is part of a sample that, as a whole, favours compounds with a hit. Of some 79,000 tested, about 15% had one in any assay. Values without a mark were called inactive. The source made the active and inactive calls. Cut-off read from the data, not from the text of the source: active = growth inhibition above about 70%; inactive = the rest.

Tests used:
[1] = NCI Yeast Anticancer Drug Screen. Data for the rad50 strain (AID 155);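 note: 0% = growth of vehicle-only cultures of the same strain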; conditions: S. cerevisiae rad50 strain growth inhibition, active compounds read high
Summary of the method: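 Vehicle-treated cultures provide the reference for the growth inhibition reported for compound-exposed, repair-deficient yeast.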

[2] = NCI Yeast Anticancer Drug Screen. Data for the mec2-1 strain (AID 157); conditions: S. cerevisiae mec2-1 strain, active compounds read high
Summary of the method: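 Readout is yeast growth inhibition, normalised to vehicle-treated controls, in the mec2-1 strain exposed to compound.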

[3] = NCI Yeast Anticancer Drug Screen. Data for the sgs1 mgt1 strain (AID 161);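 note: 0% = growth of cultures given vehicle only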; conditions: S. cerevisiae sgs1 mgt1 strain, active compounds read high
Summary of the method: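 Yeast cells carrying a defined DNA-repair defect were exposed to test compounds. Growth inhibition was measured relative to vehicle-treated controls.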

[4] = NCI Yeast Anticancer Drug Screen. Data for the cln2 rad14 strain (AID 165);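 note: 0% = growth equal to vehicle treated cultures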; conditions: S. cerevisiae cln2 rad14 strain, active compounds read high
Summary of the method: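 Relative to vehicle controls, growth inhibition of compound-treated cln2 rad14 yeast was recorded.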

[5] = NCI Yeast Anticancer Drug Screen. Data for the bub3 strain (AID 167); conditions: S. cerevisiae bub3 mutant strain, active compounds read high
Summary of the method: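 Mutant yeast screening strain plus compound; vehicle-treated cultures serve as the 0% inhibition reference.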

[6] = NCI Yeast Anticancer Drug Screen. Data for the mlh1 rad18 strain (AID 175); conditions: S. cerevisiae mlh1 rad18 strain growth inhibition, active compounds read high
Summary of the method: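 Test agents were incubated with a yeast strain of defined genotype (DNA damage repair defect). Inhibition of growth was derived by comparison with vehicle-exposed cultures.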

[7] = at 5.0 µM (retest, dose inferred, filed as 0.5)
[8] = at 50.0 µM (retest, dose inferred, filed as 5.0)

Row | Compound | growth inhibition [1, 7] | growth inhibition [1, 8] | growth inhibition ([1]; at 50.0 µM) | growth inhibition [2, 7] | growth inhibition [2, 8] | growth inhibition ([2]; at 50.0 µM) | growth inhibition [3, 7] | growth inhibition [3, 8] | growth inhibition ([3]; at 50.0 µM) | growth inhibition [4, 7] | growth inhibition [4, 8] | growth inhibition ([4]; at 50.0 µM) | growth inhibition [5, 7] | growth inhibition [5, 8] | growth inhibition ([5]; at 50.0 µM) | growth inhibition [6, 7] | growth inhibition [6, 8] | growth inhibition ([6]; at 50.0 µM)
1 | CC(=O)Nc1ccc(O)c(=O)cc1 | 18% | 96% (active) | 90.6% (active) | 42% | 97% (active) | 87.5% (active) | 27% | 96% (active) | 96.1% (active) | 16% | 93% (active) | 20.9% | 23% | 93% (active) | 53.9% | 19% | 97% (active) | 97.2% (active)
2 | Cc1ccccc1C[n+]1ccccc1Br | 11% | 87% (active) | 94.3% (active) | 9% | 79% (active) | 60.6% | 12% | 78% (active) | 64.6% | -4% | 74% (active) | 32% | -12% | 77% (active) | 59.6% | 15% | 90% (active) | 54.4%
3 | CN[C@@H](Cc1cccc2ccccc12)C(=O)N[C@@H](CC(C)C)B(O)O | 34% | 51% | 27.1% | 37% | 40% | 12.1% | 16% | 18% | 3.85% | 53% | 54% | 59.4% | 25% | 16% | 36.5% | 33% | 60% | 16.4%
4 | OC(c1ccccc1)c1cccc2ccccc12 (stereo not given) | -1% | 47% | 91.3% (active) | -5% | 14% | 67.3% | 20% | 25% | -1.85% | -8% | 18% | 44.8% | -1% | 30% | 67% | -1% | 25% | 43.1%
5 | CC1(C)C/C(=N/NC(N)=S)C(=NO)/C(=N\NC(N)=S)C1 | 6% | 60% | 75% (active) | 2% | 40% | 62% | 9% | 61% | 77.4% (active) | -13% | 27% | 23.4% | 0% | 34% | 76.8% (active) | 2% | 59% | 74.5% (active)
6 | O=C1CC(O)C=C1Nc1ccc(Cl)cc1 (stereo not given) | 3% | 14% | 98.8% (active) | -3% | 29% | 98.2% (active) | -6% | 4% | 98.7% (active) | -8% | -8% | 98.5% (active) | -9% | -22% | 97.8% (active) | 0% | 7% | 98.5% (active)
7 | CC1C(CCC(=O)O)OC2CC3C4CCC5CC(O)CCC5(C)C4CCC3(C)C21 (stereo not given) | 4% | 56% | 82.3% (active) | 7% | 96% (active) | 90% (active) | 22% | 89% (active) | 95.5% (active) | 8% | 90% (active) | 93.7% (active) | 4% | 66% | 86.4% (active) | 16% | 91% (active) | 85.3% (active)
8 | O=C(CBr)c1cc(-c2ccc(Cl)cc2)nc2ccccc12 | 86% (active) | 98% (active) | 98.9% (active) | 95% (active) | 99% (active) | 99% (active) | 100% (active) | 99% (active) | 99% (active) | 35% | 98% (active) | 98% (active) | 95% (active) | 99% (active) | 98.7% (active) | 97% (active) | 98% (active) | 98.8% (active)
9 | O=c1[nH]ncc(SCc2ccccc2)c1SCc1ccccc1 | 8% | 35% | 97.2% (active) | 3% | 53% | 97.9% (active) | 1% | 58% | 98% (active) | 8% | 31% | 96.1% (active) | 14% | 37% | 98.4% (active) | 8% | 57% | 96.5% (active)
10 | C=Cc1nc(N)nc(-c2ccc(C)cc2)n1 | 7% | 91% (active) | 92.3% (active) | 12% | 94% (active) | 91.3% (active) | 3% | 95% (active) | 92.6% (active) | -8% | 74% (active) | 49.2% | 6% | 93% (active) | 86% (active) | 7% | 96% (active) | 95.2% (active)
